PubChem BioAssay
Active and inactive are the calls of the source. Unless noted, no rule for the calls is given here.

What was measured:
[1] = A549 cell viability effects, profiling panel, calcein-AM fluorescence, 48 h, basal (AID 1162); conditions: higher = more signal; also: test concentration not given here
[2] = adipocyte viability effects, profiling panel, cell-based, 3T3-L1 adipocytes, calcein-AM fluorescence, 48 h, basal (AID 1163); conditions: 3T3-L1 adipocytes viability, higher = more signal; also: test concentration not given here
[3] = HepG2 cell viability effects, profiling panel, calcein-AM fluorescence, 48 h, basal (AID 1164); conditions: higher = more signal; also: test concentration not given here
[4] = MM1S cell viability effects, profiling panel, calcein-AM fluorescence, 48 h, basal (AID 1165); conditions: higher = more signal;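 also: viability of MM1S multiple myeloma cells under basal unstimulated conditions; test concentration not given here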
[5] = basal RPMI8226 viability, no added stimulus, profiling panel, cell-based, calcein-AM fluorescence, 48 h, PK04 Diversity Set (AID 1166); conditions: RPMI8226 myeloma viability, higher = more signal;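 also: cells grown under basal conditions without added stimulus; test concentration not given here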
[6] = basal HepG2 mitochondrial membrane potential changes, profiling panel, cell-based, JC-1 fluorescence, 24 h, 100 nL compound (AID 1167); conditions: higher = more signal; also: test concentration not given here
[7] = basal 3T3-L1 adipocyte mitochondrial potential changes, profiling panel, cell-based, JC-1 fluorescence, 3T3-L1 adipocytes, 24 h, 100 nL compound (AID 1168); conditions: JC-1 mitochondrial fluorescence, higher = more signal, called active from +8 up or from −8 down; also: test concentration not given here
[8] = basal RPMI8226 mitochondrial membrane potential changes, profiling panel, cell-based, JC-1 fluorescence, 24 h, 100 nL compound (AID 1169); conditions: RPMI8226 myeloma, JC-1 mitochondrial potential fluorescence, higher = more signal; also: test concentration not given here
[9] = basal MM1S mitochondrial membrane potential changes, profiling panel, cell-based, JC-1 fluorescence, 24 h, 100 nL compound (AID 1170); conditions: higher = more signal; also: test concentration not given here
[10] = A549 lung cancer cell viability effects, profiling panel, resazurin fluorescence, 24 h, PK04 Diversity Set (AID 1171); conditions: higher = more signal, called active from +8 up or from −8 down; also: test concentration not given here
[11] = HepG2 liver cancer cell viability effects, profiling panel, resazurin fluorescence, 24 h, PK04 Diversity Set (AID 1172); conditions: higher = more signal; also: test concentration not given here
[12] = basal S. cerevisiae growth modulation, no modifier, primary screen, OD600, strain BY4716, 24 h, basal condition (AID 1173); conditions: OD600, 24 h, higher = more signal, called active from +8 up or from −8 down
[13] = MM1S myeloma cell viability, profiling panel, resazurin fluorescence, basal, 24 h, PK04 Diversity Set (AID 1174); conditions: higher = more signal, called active from +8 up or from −8 down;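 also: MM1S multiple myeloma cell line; test concentration not given here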
[14] = target: Dihydroorotate dehydrogenase (quinone), mitochondrial (Plasmodium falciparum (isolate 3D7)) (UniProt Q08210); test: PfDHODH enzyme inhibitors, primary screen, biochemical, C-terminal His tag, absorbance 600 nm (AID 1175); conditions: DCIP absorbance 600 nm, higher = more signal, called active from +8 up or from −8 down;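 also: recombinant parasite enzyme with a five histidine tag at its C terminus; test concentration not given here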
Sequence of Dihydroorotate dehydrogenase (quinone), mitochondrial (Plasmodium falciparum (isolate 3D7)) (Q08210 whole entry, looked up): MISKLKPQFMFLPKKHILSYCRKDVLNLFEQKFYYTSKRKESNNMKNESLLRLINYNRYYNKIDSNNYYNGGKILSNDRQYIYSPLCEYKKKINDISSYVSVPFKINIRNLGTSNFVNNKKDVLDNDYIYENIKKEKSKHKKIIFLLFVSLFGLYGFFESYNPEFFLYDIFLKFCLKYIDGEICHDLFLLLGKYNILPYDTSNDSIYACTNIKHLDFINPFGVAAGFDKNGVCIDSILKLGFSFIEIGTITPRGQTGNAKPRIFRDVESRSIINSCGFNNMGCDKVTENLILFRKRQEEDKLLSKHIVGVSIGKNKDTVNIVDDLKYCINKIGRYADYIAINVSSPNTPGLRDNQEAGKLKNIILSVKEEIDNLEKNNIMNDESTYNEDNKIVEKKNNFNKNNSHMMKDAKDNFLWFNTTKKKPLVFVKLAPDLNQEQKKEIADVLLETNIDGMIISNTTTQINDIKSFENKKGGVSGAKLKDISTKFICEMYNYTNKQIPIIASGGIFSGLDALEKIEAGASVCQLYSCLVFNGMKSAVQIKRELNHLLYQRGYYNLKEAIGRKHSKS

[15] = P. aeruginosa biofilm formation inhibitors, primary screen, strain PAO1, LB-PBS medium, absorbance 600 nm (AID 1176); also: test concentration not given here; conditions: P. aeruginosa PAO1 growth/biofilm, A600, 12 h; higher = more signal
[16] = S. cerevisiae RM11-1a growth modifiers, primary screen, strain RM11-1a, OD600, basal, 24 h (AID 1177); conditions: OD600, 24 h, higher = more signal, called active from +8 up or from −8 down;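 also: cultures grown under basal conditions with no added stressor; test concentration not given here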
[17] = E. coli acrAB mutant growth effects, primary screen, E. coli filamentation inducers, strain DRC39, OD650, 24 h (AID 1178); conditions: higher = more signal, called active from +8 up or from −8 down;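 also: growth measured as culture turbidity by optical density at 650 nm; test concentration not given here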
[18] = E. coli acrAB mutant growth effects, primary screen, E. coli filamentation inducers, strain DRC39, OD650, 48 h (AID 1179);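 also: screen aims at cell division blockers that make cells filament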; conditions: E. coli DRC39 delta-acrAB growth, higher = more signal, called active from +8 up or from −8 down
[19] = RPMI8226 myeloma cell viability, profiling panel, resazurin fluorescence, basal, 24 h, PK04 Diversity Set (AID 1180); conditions: higher = more signal;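 also: RPMI8826 multiple myeloma cell line at 5000 cells per well; test concentration not given here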
[20] = target: E3 ubiquitin-protein ligase XIAP (Homo sapiens) (UniProt P98170); test: XIAP binders, primary screen, biophysical, small-molecule microarray, fluorescence 635 nm (AID 1181); conditions: small-molecule microarray binding, higher = more signal;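 also: score merges 667 nm emission and signal to noise over triplicate slides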
Sequence of E3 ubiquitin-protein ligase XIAP (Homo sapiens) (P98170 whole entry, looked up): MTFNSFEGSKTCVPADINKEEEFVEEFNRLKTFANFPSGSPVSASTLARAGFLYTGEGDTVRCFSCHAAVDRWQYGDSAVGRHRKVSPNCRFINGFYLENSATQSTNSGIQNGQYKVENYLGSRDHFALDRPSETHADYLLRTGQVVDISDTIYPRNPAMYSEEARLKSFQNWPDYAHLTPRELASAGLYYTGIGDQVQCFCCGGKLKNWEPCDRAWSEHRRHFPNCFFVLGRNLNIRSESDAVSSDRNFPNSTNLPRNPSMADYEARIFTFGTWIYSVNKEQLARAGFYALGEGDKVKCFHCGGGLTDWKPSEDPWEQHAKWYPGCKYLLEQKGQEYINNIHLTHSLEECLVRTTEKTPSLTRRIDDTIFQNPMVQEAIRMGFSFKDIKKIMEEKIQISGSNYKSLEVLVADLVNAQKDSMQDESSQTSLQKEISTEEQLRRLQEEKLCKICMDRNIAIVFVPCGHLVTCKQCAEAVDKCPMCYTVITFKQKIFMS

## O=C1O[C@H](c2ccccc2)[C@H](c2ccccc2)N2[C@H]1[C@@H](C(=O)Nc1nc3ccccc3s1)[C@]1(C(=O)Nc3ccc(C#CC4=CCCCC4)cc31)[C@H]2c1ccccc1OCCO
[1]
  z-score: -0.639
[2]
  z-score: 0.313
[3]
  z-score: -0.557
[4]
  z-score: -1.63
[5]
  z-score: -1.07
[6]
  z-score: -2.86
[7]
  z-score: -1.06 (inactive)
[8]
  z-score: -0.798
[9]
  z-score: -1.46
[10]
  z-score: -0.893 (inactive)
[11]
  z-score: 0.111
[12]
  z-score: 1.86 (inactive)
[13]
  z-score: -0.912 (inactive)
[14]
  composite z-score: 0.835 (inactive)
[15]
  z-score: 2.73 (inactive)
[16]
  z-score: 2.71 (inactive)
[17]
  z-score: -1.27 (inactive)
[18]
  z-score: -1.24 (inactive)
[19]
  z-score: -0.711
[20]
  composite z-score: 0.0705

## COCCCNC(=O)[C@@H]1c2ccccc2C(=O)N(CC23CC4CC(CC(C4)C2)C3)[C@H]1c1ccc(CO)cc1
[1]
  z-score: 0.0071
[2]
  z-score: 1.3
[3]
  z-score: 0.0729
[4]
  z-score: -0.193
[5]
  z-score: -0.996
[6]
  z-score: 1.12
[7]
  z-score: -0.227 (inactive)
[8]
  z-score: 0.0172
[9]
  z-score: 0.0814
[10]
  z-score: 0.729 (inactive)
[11]
  z-score: 0.172
[12]
  z-score: -0.323 (inactive)
[13]
  z-score: -0.104 (inactive)
[14]
  composite z-score: 0.297 (inactive)
[15]
  z-score: 0.87 (inactive)
[16]
  z-score: 0.208 (inactive)
[17]
  z-score: 0.0488 (inactive)
[18]
  z-score: -0.543 (inactive)
[19]
  z-score: 0.0917
[20]
  composite z-score: 0.03

## O=C1O[C@@H](c2ccccc2)[C@@H](c2ccccc2)N2[C@@H](c3ccc(OCCO)cc3)[C@]3(C(=O)Nc4ccc(C#CCCO)cc43)[C@@H](C(=O)N3CCN(c4ncccn4)CC3)[C@H]12
[1]
  z-score: 0.848
[2]
  z-score: 0.38
[3]
  z-score: -0.17
[4]
  z-score: 0.0057
[5]
  z-score: 0.442
[6]
  z-score: 0.0349
[7]
  z-score: 1.88 (inactive)
[8]
  z-score: -0.623
[9]
  z-score: 0.173
[10]
  z-score: 0.293 (inactive)
[11]
  z-score: 1.26
[12]
  z-score: 1.35 (inactive)
[13]
  z-score: 0.833 (inactive)
[14]
  composite z-score: -1.58 (inactive)
[15]
  z-score: 1.55 (inactive)
[16]
  z-score: 2.04 (inactive)
[17]
  z-score: 1.05 (inactive)
[18]
  z-score: 0.17 (inactive)
[19]
  z-score: 2.17
[20]
  composite z-score: 0.19

## C=C(COC)C(=O)CC[C@H](OC(=O)c1ccccc1-c1ccccc1C(=O)O)c1cccc(OCCO)c1
[1]
  z-score: -0.339
[2]
  z-score: -0.765
[3]
  z-score: -2.08
[4]
  z-score: -1.12
[5]
  z-score: -0.28
[6]
  z-score: -2.01
[7]
  z-score: 0.414 (inactive)
[8]
  z-score: 0.231
[9]
  z-score: -0.0895
[10]
  z-score: -1.46 (inactive)
[11]
  z-score: -1.06
[12]
  z-score: -17.1 (active)
[13]
  z-score: -0.805 (inactive)
[14]
  composite z-score: -6.66 (inactive)
[15]
  z-score: 1.99 (inactive)
[16]
  z-score: -5.09 (inactive)
[17]
  z-score: -1.27 (inactive)
[18]
  z-score: -1.04 (inactive)
[19]
  z-score: -0.858
[20]
  composite z-score: 0.511
